Measured values: PubChem BioAssay (EPA / NIEHS)
Calls of active or inactive are those of the source. Rule for the calls: active = hit-call score of the fitted dose curve at least 0.9, where 1 is the maximum; inactive = score below 0.9.

Assays:
[1] = APR_HepG2_CellCycleArrest_24hr: Apredica 24-hour HepG2 Assay for Cell Cycle Arrest (AID 2282905); conditions: imaging, actives raise or lower the signal;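 note: cell cycle arrest scored as ratio of 2N to 4N nuclear DNA content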
Outline: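 Compounds (0.39 to 200 uM, final DMSO 0.5% v/v) are applied to HepG2 cells for 24 hours; cells are then fixed, permeabilized and nuclei labeled with Hoechst 33342. Automated imaging measures DNA content, and activity is fitted in both directions against DMSO.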

[2] = APR_HepG2_NuclearSize_24hr: Apredica 24-hour HepG2 Assay for Nuclear Size (AID 2282907); conditions: high-content imaging, actives raise or lower the signal
Outline: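 Nuclear size is measured by fluorescence high-content imaging of Hoechst-labelled HepG2 nuclei after 24 hr of treatment (0.39–200 uM, 0.5% DMSO). Cells are fixed in 3.7% formaldehyde before staining, and DMSO serves as the baseline for bidirectional curve fitting.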

[3] = APR_HepG2_CellLoss_24hr: Apredica 24-hour HepG2 Assay for Cell Loss (AID 2282908); conditions: high-content imaging;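 for AC50: fit in both directions so a hit may be cell loss or gain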
Outline: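 Nuclear count serves as the viability measure: treated cells are fixed, permeabilized and labelled with Hoechst 33342, and six images per well are analysed to identify valid nuclei. Doses span 0.39–200 uM, and activity in either direction is scored against DMSO.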

[4] = APR_HepG2_MicrotubuleCSK_24hr: Apredica 24-hour HepG2 Assay for Microtubule CSK Stabilty (AID 2282909); conditions: HepG2 microtubule cytoskeleton imaging, actives raise or lower the signal
Outline: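 Compounds were applied to HepG2 cells for 24 hours across 0.39–200 uM in duplicate, with final DMSO at 0.5% v/v. Fixed, permeabilized cells were labeled for alpha-tubulin and nuclei, and tubulin fluorescence was quantified by imaging, fitted bidirectionally against DMSO.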

[5] = APR_HepG2_MitoticArrest_24hr: Apredica 24-hour HepG2 Assay for Mitotic Arrest (AID 2282910); conditions: high-content imaging, actives raise or lower the signal
Outline: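 Treatment lasted 24 hr in the human HepG2 line at 0.39–200 uM, solvent held at 0.5% DMSO. Fixed cells were stained with Hoechst 33342 and anti-phospho-histone H3, imaged at 20x, and analysed by gain- or loss-of-signal fitting against DMSO.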

[6] = APR_HepG2_MitoMembPot_24hr: Apredica 24-hour HepG2 Assay for Mitochondrial Membrane Potential (AID 2282911); conditions: imaging, actives raise or lower the signal
Outline: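 HepG2, 24 hr dosing, 10 concentrations 0.39–200 uM, 0.5% DMSO final. Live-cell MitoTracker Red CMXRos 250 nM 30 min, then 3.7% formaldehyde fix. HCS fluorescence imaging, 20x; bidirectional fit vs DMSO baseline.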

[7] = APR_HepG2_MitoMass_24hr: Apredica 24-hour HepG2 Assay for Mitochondrial Mass (AID 2282912); conditions: high-content imaging, actives raise or lower the signal
Outline: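 After 24 hr of treatment at 0.39 to 200 uM, HepG2 cells take up 250 nM MitoTracker Red CMXRos for 30 min and are then fixed with 3.7% formaldehyde. Per-well images are quantified, and any change in either direction is scored against solvent.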

[8] = APR_HepG2_p53Act_24hr: Apredica 24-hour HepG2 Assay for p53 Activation (AID 2282913); conditions: high-content imaging, actives raise or lower the signal;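 note: p53 protein immunofluorescence averaged per cell in HepG2 with Hoechst nuclei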
Outline: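 Read-out: Cy5 immunofluorescence for p53 in fixed, permeabilized HepG2, imaged by HCS with Hoechst-defined nuclei. Dosing was 24 hr at 0.39–200 uM in 0.5% DMSO. Curves were fitted bidirectionally relative to DMSO.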

[9] = APR_HepG2_CellCycleArrest_72hr: Apredica 72-hour HepG2 Assay for Cell Cycle Arrest (AID 2282914); conditions: high-content imaging, actives raise or lower the signal
Outline: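 HepG2, 72 hr exposure, 10-point 0.39–200 uM, duplicate, 0.5% DMSO final. Fix 3.7% formaldehyde 30 min RT, Triton X-100 0.5%, Hoechst 33342 2 ug/mL. ArrayScan 20x, six fields/well; DNA content per nucleus; bidirectional fit vs DMSO.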

[10] = APR_HepG2_CellLoss_72hr: Apredica 72-hour HepG2 Assay for Cell Loss (AID 2282915); conditions: high-content imaging
Outline: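 HepG2 cells were exposed for 72 hr to compounds at 0.39–200 uM (ten concentrations, duplicate) in 0.5% v/v final DMSO. Nuclei were stained with Hoechst 33342 after 3.7% formaldehyde fixation, imaged at 20x, and counted; fits bidirectional versus DMSO.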

[11] = APR_HepG2_P-H2AX_72hr: Apredica 72-hour HepG2 Assay for H2AX Phosphorylation (AID 2282916); conditions: imaging, actives raise or lower the signal;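 note: phospho-histone H2A.x immunostain intensity per cell marking DNA damage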
Outline: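 Human hepatoma HepG2 cells are dosed across ten concentrations (0.39 to 200 uM, 0.5% v/v DMSO) and incubated 72 hr. Phospho-histone H2A.x is then detected by antibody staining alongside c-Jun and Hoechst, and quantified by automated fluorescence imaging.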

[12] = APR_HepG2_MitoMembPot_72hr: Apredica 72-hour HepG2 Assay for Mitochondrial Membrane Potential (AID 2282917); conditions: imaging, actives raise or lower the signal
Outline: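 HepG2 cells exposed 72 h to compounds at 0.39–200 uM (0.5% v/v DMSO, duplicates); MitoTracker Red CMXRos 250 nM loaded 30 min before 3.7% formaldehyde fixation, imaged by HCS fluorescence. Bidirectional fit versus DMSO.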

[13] = APR_HepG2_MitoticArrest_72hr: Apredica 72-hour HepG2 Assay for Mitotic Arrest (AID 2282918); conditions: high-content imaging, actives raise or lower the signal
Outline: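 HepG2, 72 hr exposure, 0.39–200 uM in duplicate, 0.5% v/v DMSO final. Formaldehyde-fixed, Triton-permeabilized, anti-phospho-histone H3/FITC plus Hoechst. ArrayScan imaging at 20x; curves fit bidirectionally against DMSO baseline.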

[14] = APR_HepG2_MicrotubuleCSK_72hr: Apredica 72-hour HepG2 Assay for Microtubule CSK Stabilty (AID 2282919); conditions: HepG2 microtubule cytoskeleton, high-content imaging, actives raise or lower the signal
Outline: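 Ten-point dosing (0.39–200 uM, 0.5% DMSO) of HepG2 for 72 hr, with taxol as the cytoskeletal positive control. The cells were formaldehyde-fixed and then stained with alpha-tubulin/Cy5 and Hoechst. Imaging at 20x used a −2 um Z offset for tubulin.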

[15] = APR_HepG2_P-H2AX_24hr: Apredica 24-hour HepG2 Assay for H2AX Phosphorylation (AID 2282920); conditions: high-content imaging, actives raise or lower the signal
Outline: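 HCS fluorescence imaging of phospho-H2A.x immunostain (with Hoechst 33342 nuclear counterstain) in HepG2 after 24 hr compound exposure; 10 concentrations, 0.39–200 uM, duplicate wells, 0.5% v/v DMSO. Gain or loss of signal fitted relative to DMSO baseline.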

[16] = APR_HepG2_StressKinase_72hr: Apredica 72-hour HepG2 Assay for Stress Kinase (AID 2282921); conditions: HepG2 stress kinase (phospho-c-Jun) imaging, actives raise or lower the signal
Outline: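 After a 72 h compound treatment spanning 0.39 to 200 uM, formaldehyde-fixed cells are labelled for phosphorylated c-Jun and nuclei, imaged by automated fluorescence microscopy, and activity is fitted in both directions relative to DMSO controls.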

[17] = APR_HepG2_StressKinase_24hr: Apredica 24-hour HepG2 Assay for Stress Kinase (AID 2282922); conditions: HepG2 stress kinase (phospho-c-Jun) imaging, actives raise or lower the signal
Outline: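 After 24 hr compound treatment (up to 200 uM, final DMSO 0.5% v/v), HepG2 cells are fixed and multiplex-labeled; phospho-c-Jun intensity is captured by high-content fluorescence imaging and analyzed relative to DMSO.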

[18] = APR_HepG2_p53Act_72hr: Apredica 72-hour HepG2 Assay for p53 Activation (AID 2282923); conditions: high-content imaging, actives raise or lower the signal;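 note: average cellular p53 protein immunofluorescence intensity in HepG2 cells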
Outline: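 Imaging-based endpoint: after 72 hr compound exposure (up to 200 uM, 0.5% DMSO), fixed and permeabilized monolayers were labelled with anti-p53 antibody and imaged; signal change in either direction was fitted relative to DMSO controls.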

[19] = APR_HepG2_MitoMass_72hr: Apredica 72-hour HepG2 Assay for Mitochondrial Mass (AID 2282924); conditions: high-content imaging, actives raise or lower the signal;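 note: MitoTracker Red CMXRos stain intensity per cell imaged as mitochondrial mass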
Outline: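 Steps: treat HepG2 72 hr (0.39–200 uM, duplicate wells); load MitoTracker Red CMXRos, 250 nM, 30 min; fix with 3.7% formaldehyde, permeabilise with 0.5% Triton X-100; capture images, nuclei via Hoechst 33342; fit bidirectionally against DMSO.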

[20] = APR_HepG2_NuclearSize_72hr: Apredica 72-hour HepG2 Assay for Nuclear Size (AID 2282925); conditions: high-content imaging, actives raise or lower the signal
Outline: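 Compounds (0.39–200 uM, final DMSO 0.5%) were applied to HepG2 for 72 hr. Cells were then formaldehyde-fixed, permeabilized and labelled with Hoechst 33342. Nuclear diameter was quantified from six images per well.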

Measured: AC50

OC12N=C(c3ccccc3)SC1Cc1cc(Cl)ccc12 (centres undefined)
active: [10] 67.5 µM | [11] 52.1 µM | [12] 0.548 µM | [13] 46.8 µM
inactive: all other assays above

O=C1O[C@H]([C@@H](O)CO)C(O)=C1O
active: [10] 16.1 µM | [11] 11.2 µM | [13] 7.73 µM | [18] 10.5 µM | [20] 11.1 µM
not listed: [16]
inactive: all other assays above

NC(=O)c1nc(-c2cccc(-c3cc(F)ccc3OCC(F)(F)C(F)(F)F)c2)n[nH]1
active: [3] 127 µM | [5] 101 µM | [7] 160 µM | [9] 104 µM | [10] 91.9 µM | [11] 111 µM | [16] 93.4 µM | [20] 100 µM
inactive: all other assays above

CCCCCCCCCCCO
active: [3] 103 µM | [5] 104 µM | [6] 110 µM | [8] 107 µM | [10] 107 µM | [13] 105 µM | [15] 100 µM
inactive: all other assays above

Cc1occc1C(=O)Nc1ccc(C(=O)N2CCC(F)(F)/C(=C\C(=O)N3CCC(N4CCCCC4)CC3)c3ccccc32)cc1
active: [1] 34.9 µM | [3] 16.2 µM | [10] 12.3 µM | [13] 20.7 µM | [18] 29 µM
inactive: all other assays above

CCCCCCCCCCCC[N+](C)(C)C
active: [1] 59 µM | [3] 75.6 µM | [5] 50.2 µM | [7] 180 µM | [8] 49.5 µM | [10] 41.7 µM | [11] 75.4 µM | [13] 13.2 µM | [15] 50.4 µM | [16] 100 µM | [18] 20.5 µM
inactive: [2] | [4] | [6] | [9] | [12] | [14] | [17] | [19] | [20]
